EP2 modulator: EP2 receptor (human) modulation. EP2-expressing cells, cAMP HTRF FRET, PGE2 co-stimulation. induction, % at 25 µM. 260,000 tested, 0.83% active;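 active = compounds whose cAMP rise, as percent of the full-agonist control response, exceeds 60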;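 note: rat C6 glioma line stably carrying human EP2 under a CMV promoter; the protocol text gives 20 µM as final concentration; 100% = response of wells given 1 µM PGE2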
CHT allo act: human CHT allosteric activation; Q9GZV3; 310,000 tested, 0.49% active; B-score at 10 µM; CHT-expressing cells, membrane potential dye, choline EC20; stronger effect = higher value; LV-AA mutant CHT in HEK293 cells;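 active = initial fluorescence not abnormally high and integrated response B-score, plate-corrected, over 3 SD above library mean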
Target sequence (Q9GZV3 whole entry, looked up): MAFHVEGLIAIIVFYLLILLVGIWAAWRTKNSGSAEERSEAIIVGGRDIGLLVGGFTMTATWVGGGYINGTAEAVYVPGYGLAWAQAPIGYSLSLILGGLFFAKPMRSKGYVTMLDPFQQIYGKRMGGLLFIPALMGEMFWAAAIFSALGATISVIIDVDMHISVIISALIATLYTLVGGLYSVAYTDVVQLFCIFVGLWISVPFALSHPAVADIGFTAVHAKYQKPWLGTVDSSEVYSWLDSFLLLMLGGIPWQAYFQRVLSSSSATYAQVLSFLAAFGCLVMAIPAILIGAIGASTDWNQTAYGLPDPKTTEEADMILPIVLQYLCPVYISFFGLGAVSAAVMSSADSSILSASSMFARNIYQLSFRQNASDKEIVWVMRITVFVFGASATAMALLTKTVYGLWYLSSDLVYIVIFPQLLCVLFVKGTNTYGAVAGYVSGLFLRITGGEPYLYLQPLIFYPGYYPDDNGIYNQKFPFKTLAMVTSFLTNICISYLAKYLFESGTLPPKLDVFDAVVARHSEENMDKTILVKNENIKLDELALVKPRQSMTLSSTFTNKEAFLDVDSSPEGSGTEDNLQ
PGE2 EP2 inh: EP2 receptor (human) inhibition. C6 glioma cells expressing human EP2, cAMP TR-FRET; cells stimulated with saturating PGE2. inhibition, % at 25 µM. 260,000 tested, 0.52% active;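 active = percent inhibition above 40 after rounding to a whole number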;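 note: rat C6 glioma host cells with rolipram phosphodiesterase inhibitor present; the protocol text gives 20 µM as final concentration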
CHT block: inhibits the human high affinity choline transporter | B-score at 10 µM | CHT-expressing cells, membrane potential dye, choline response; stronger effect = lower value | Q9GZV3 | 310,000 tested, 0.86% active;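 active = B-score over 3 SD under the library average, and starting fluorescence ratio not unusually high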;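 note: choline stimulus applied at its EC90 after an EC20 pre-addition; B-score computed on integrated fluorescence ratio after choline addition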
Starred values were filed as active, the others as inactive; i = inactive; x = not tested or not shown; ! = a repeat was not active. Rows were chosen to be rich in hits. Some 2.1% of all compounds tested hit in one or more screens of this group.

SMILES	EP2 modulator	CHT allo act	PGE2 EP2 inh	CHT block
O=C(NCCN1CCOCC1)c1c(O)c2ccccc2[nH]c1=O	17	x	15	x
O=S(=O)(O)[C@@H](CO)c1ccccc1 (tested in a mixture with another compound)	24	x	49*	x
Cc1ccc(-c2cn3c(n2)CCCC3)cc1	-1	i	2	i
COc1ccc(C2(NCc3cnc(N4CCCCC4)nc3)CC2)cc1	-53	x	8	x
COc1ccc(C(=O)CN2CCN(C(=O)c3ccncc3)CC2)cc1	2	x	9	x
CCOC(=O)C(C)Sc1nc(-c2ccccc2)nc2ccc(F)cc12 (configuration not stated)	-10	i	17	i
Cc1ccc(N2C(=O)N(CC(=O)Nc3ccc(C)cc3C)C(=O)C2C)cc1 (configuration not stated)	4	i	1	i
COc1ccc(-c2oc3ncnc(NCCCN4CCOCC4)c3c2-c2ccc(OC)cc2)cc1	61*	i	6	i
CC(C)N1CCC2(CC1)N=C(c1ccc3c(c1)OCO3)CC(c1cc(Cl)ccc1O)N2 (configuration not stated)	-21	i	24	-6.9*
CN(C)CCNC(=O)c1csc(Nc2cccc3ccccc23)n1	x	i	x	-9.9*
COc1ccc(CCN2C(=O)C(O)=C(C(C)=O)C2c2ccccc2)cc1OC (configuration not stated)	16	x	13	x
Cc1ccc(NC(=S)Nc2ccccn2)cc1C	12	i	9	i
CCCCCn1c(CN2CCCCC2CC)nc2c1c(=O)n(C)c(=O)n2C (configuration not stated)	x	i	8	i
CCCSc1nc(N)c2c3c(sc2n1)CN(C)CC3	-17	7.2*	x	i
O=C(O)c1cnn(-c2nc(-c3cccc(F)c3)cs2)c1C(F)(F)F	21	i	12	i
Clc1ccccc1C1CC(c2ccccc2)=Nc2ccccc2N1 (configuration not stated)	62*	i	7	i
Cc1cc(-c2ccccc2)nc(=O)[nH]1	27	i	8	i
COc1ccc(/C=C/C(=O)NC(=S)Nc2ccc(S(=O)(=O)Nc3cc(C)on3)cc2)cc1	-134	i	45*	i
CCN(CC)CCSc1nc2ccccc2c(=S)n1-c1ccccc1	9	6.6*	11	i
O=C(NC1CC1)C1CCN(C2CCN(C(=O)Cc3ccc4c(c3)OCO4)CC2)CC1	14	i	7	-10*
COCCN1Cc2cccc(C(=O)Nc3ccc(C)cc3)c2C1=O	-2	i	2	i
CC(C)c1ccc(NC(=O)COc2ccccn2)cc1	-17	i	95*	i
CC(=O)NNC(=S)NC(=O)C(c1ccccc1)c1ccccc1	-45	i	12	i
Cc1[nH]c2ccccc2c1C(O)CN1CCN(c2cccc(C(F)(F)F)c2)CC1 (configuration not stated)	23	i	15	-8.7*
COC(=O)CSc1nc2c(c(-c3ccco3)c1C#N)CCCC2	46	i	22	i
SMILES	EP2 modulator	CHT allo act	PGE2 EP2 inh	CHT block
O=c1c2c3c(sc2nc2n1CCC2)CCCCC3	-5	i	5	i
CCc1cc2cc3c(cc2nc1SCC(=O)Nc1nc2c(s1)CCCC2)OCO3	77*	x	23	x
CCS(=O)(=O)C1=NN2C(=N)/C(=C\c3ccc(OC(=O)c4ccco4)cc3)C(=O)N=C2S1	x	i	x	i
CCCCN(CCCC)c1nc(-c2ccncc2)nc2ccccc12	68*	i	8	i
COc1ccc(/C=C/C(=O)c2cc(O)ccc2O)cc1	-49	x	50*	x
CC(Oc1ccc(Br)cc1)C(=O)Nc1ccc(S(=O)(=O)N(C)C2CCN(C)CC2)cc1 (configuration not stated)	x	7.1*	x	i
O=C(CN1CCCCCC1)NC(c1ccccc1)c1ccccc1	x	i	x	i
O=C(Cn1nc(-c2ccoc2)oc1=O)N1CCN(c2ccccc2)CC1	-74	x	7	x
O=C(Cc1cccs1)Nc1cccc(-c2nc3cc4ccccc4cc3[nH]2)c1	-78	i	117*	i
CCc1cc2cc3c(cc2nc1SCC(=O)Nc1cc(OC)cc(OC)c1)OCO3	69*	x	12	x
CCCC(=O)N1CCc2cc(-c3nc(NC(=O)c4ccncc4)sc3C)ccc21	-59	x	21	x
Cc1nc(SCc2ccc(C(=O)O)cc2)nc2c1CCCC2	61*!	i	6	i
